The target in test [1] is Lysosomal acid glucosylceramidase (Homo sapiens) (UniProt P04062). The test is described as follows: Glucocerebrosidase-p2 (AID 348; in the data active = potency below about 10 µM; also: potency is read from the fitted curve at half-maximal effect). The conditions noted are these: purified GBA, blue fluorogenic substrate, 40 min. In outline:
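Compounds titrated from 0.6 nM upwards against 0.2 nM enzyme in pH 5.9 citric acid/KH2PO4, taurocholate, tween-20; blue fluorogenic substrate 80 uM, 40 min room temperature, stopped and read Ex 365/Em 440 for AC50.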

Test [2] is described as follows: AP1 Signaling Pathway (AID 357).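 Also: ME-180 reporter cells stimulated with EGF at its EC50 level; % is scaled to controls: 0 for no effect and ±100 for the full control effect.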 The settings on record: ME-180 AP-1-bla reporter, EGF-induced, beta-lactamase ratio, 5 h; at 7.69 µM (top of the series) unless noted. The procedure, abridged: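 Titration-series screen for positive or negative modulators of EC50 EGF-induced signaling in ME-180 cells carrying an AP-1-driven beta-lactamase reporter. After 5 hours at 37 degrees Celsius, CCF4 460nm/530nm emission ratio gave %Activity; AC50 values derived.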

The target of test [3] is Cytochrome P450 1A2 (Homo sapiens) (UniProt P05177). Nature of the test: p450-cyp1a2 (AID 410; calls by dose curve; also: potency is read from the fitted curve at half-maximal effect;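 as to activity change, negative = inhibition: -100% = full effect of reference inhibitor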). The conditions noted are these: recombinant CYP1A2, luciferin-ME demethylation, luminescence; series mostly up to 11.4 µM. In outline: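 Luminescent readout of luciferin formed from Luciferin-ME by human CYP1A2; data normalized against complete inhibition by 57 uM furafylline. Enzyme 20nM, substrate 100uM at Km, 100mM KPO4 buffer, 60 min reaction at room temperature.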

Test [4] is described as follows: NFAT Signaling Pathway (AID 444).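 Also: carbachol stimulus at about its EC50 of 1 µM final; % is scaled to controls: 0 for no effect and ±100 for the full control effect.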 The settings on record: Jurkat NFAT-bla M1, carbachol, beta-lactamase ratio, 5 h; at 7.69 µM (top of the series) unless noted. In outline: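 Jurkat cells with NFAT-driven β-lactamase reporter and co-expressed M1 receptor, stimulated with carbachol (final 1 uM, ~EC50), compound titration, 5 h at 37 °C. CCF4 loaded 1 h at RT; 460/530 nm ratio gave %activity and AC50.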

A short description of test [5]: Stat Signaling Pathway (AID 446).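 Also: ME-180 cervical cancer cells given 40 pM IL-6 alongside compound; SIE-controlled beta-lactamase reporter measured as 460/530 nm FRET emission ratio; % is scaled to controls: 0 for no effect and ±100 for the full control effect.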 The settings on record: ME-180 (cervical carcinoma) SIE beta-lactamase reporter, IL-6 stimulated, 5 h; at 7.69 µM (top of the series) unless noted. In outline:
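IL-6/STAT signaling read in ME-180 cells via an SIE beta-lactamase reporter. Stimulus was 40 pM IL-6 (its AC50) for 5 hrs, so both activation and inhibition register.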

Test [6] concerns the target Glucocorticoid receptor (Homo sapiens) (UniProt P04150). Nature of the test: GR-GFP Redistribution (AID 450;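 active = compounds whose dose series gives a full or clear partial fitted curve of increased nuclear translocation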; also: potency is read from the fitted curve at half-maximal effect). The settings on record: U2OS GR-GFP nuclear translocation, laser cytometry, 2 h.
Test [7] has the same target. Nature of the test: GR-EFC Redistribution (AID 451; calls by dose curve; also: potency is read from the fitted curve at half-maximal effect). The settings on record: CHO-K1 GR-EFC translocation, beta-gal luminescence, 2 h. In outline:
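CHO-K1 cells expressing nuclear EA and GR-ED fragments of b-gal; compounds titrated up to 46 uM final, 2 h at 37 C. GR nuclear translocation read as complemented b-gal luminescence after 1 h RT detection.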

For test [8], the target named is Mitogen-activated protein kinase 10 (Mus musculus) (UniProt Q61831). The test is described as follows: JNK3 AlphaScreen Assay (AID 530).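 Also: kinase came from lysate of stimulated human HepG2 cells; signal reports phosphorylation of biotinylated GST-cJun 1-79 at Ser73 with 10 µM ATP; % is scaled to controls: 0 for no effect and ±100 for the full control effect.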 The conditions noted are these: JNK3 lysate, c-Jun phosphorylation; series mostly up to 11.4 µM. The procedure, abridged: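 Pre-activated (IL-1β/TNFα) JNK3 in HepG2 lysates phosphorylates biotin-GST-cJun(1-79), 10 uM ATP; anti-phospho-cJun(Ser73) AlphaScreen read at room temperature, pH 7.6 Tris buffer. Compounds pre-incubated 15 min as titrations.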

In test [9] the target is 3',5'-cyclic-AMP phosphodiesterase 4B (Homo sapiens) (UniProt Q07343). Nature of the test: qHTS Assay for Inhibitors of PDE-IV (AID 607; active = well fitted activation curve with a large enough effect in the main read-out, with a control signal flat, not every such curve was filed as active; also: % of control where 0% means no effect). The conditions noted are these: HEK293 ACTOne CNG channel cells, membrane potential fluorescence; series mostly up to 22.9 µM. In outline: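 Live HEK293 cells with a modified cyclic nucleotide-gated (CNG) channel report intracellular cAMP via membrane-potential dye fluorescence (ex 535/em 590 nm). Endogenous PDE-IV was targeted. Compounds were tested at up to 22.9 uM final; RO 20-1724 100 uM served as control.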
Background: qHTS replaces the single test concentration by a dilution series.

For 14 compounds, Potency, activity change, negative = inhibition and activity, negative = inhibition results are on record in PubChem BioAssay (NCATS).

Unmarked numbers belong to inactive results. Results filed as inconclusive are left out. Active and inactive are the calls of the source. Unless noted, calls follow the shape of the dose curve; as a rule, active = well fitted curve in either direction with a large enough effect (not every such curve was filed as active); inconclusive = small, poorly fitted or top-dose-only effect, or another doubt; inactive = flat fitted curve, though single readings scatter. Where only a bound is given, the exact number is not on record here.

Sequence of 3',5'-cyclic-AMP phosphodiesterase 4B (Homo sapiens) (Q07343 whole entry, looked up): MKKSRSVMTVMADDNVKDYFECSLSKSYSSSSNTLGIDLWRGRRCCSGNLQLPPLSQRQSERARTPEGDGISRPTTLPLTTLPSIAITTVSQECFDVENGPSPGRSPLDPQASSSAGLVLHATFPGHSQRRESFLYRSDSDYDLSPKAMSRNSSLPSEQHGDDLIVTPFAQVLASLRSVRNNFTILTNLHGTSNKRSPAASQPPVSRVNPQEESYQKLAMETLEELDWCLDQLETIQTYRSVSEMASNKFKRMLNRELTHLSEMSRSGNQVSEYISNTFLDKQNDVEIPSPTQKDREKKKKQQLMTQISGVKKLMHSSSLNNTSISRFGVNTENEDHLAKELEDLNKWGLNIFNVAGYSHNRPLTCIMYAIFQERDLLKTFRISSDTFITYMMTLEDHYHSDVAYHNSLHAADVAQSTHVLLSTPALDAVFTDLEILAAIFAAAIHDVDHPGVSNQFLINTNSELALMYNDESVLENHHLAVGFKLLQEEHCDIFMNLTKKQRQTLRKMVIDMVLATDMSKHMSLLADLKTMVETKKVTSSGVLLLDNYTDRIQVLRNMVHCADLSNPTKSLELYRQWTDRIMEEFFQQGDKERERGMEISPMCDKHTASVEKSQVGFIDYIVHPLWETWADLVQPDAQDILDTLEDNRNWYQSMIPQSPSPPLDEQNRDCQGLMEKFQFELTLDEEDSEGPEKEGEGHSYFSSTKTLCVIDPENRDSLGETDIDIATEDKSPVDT
Sequence of Cytochrome P450 1A2 (Homo sapiens) (P05177 whole entry, looked up): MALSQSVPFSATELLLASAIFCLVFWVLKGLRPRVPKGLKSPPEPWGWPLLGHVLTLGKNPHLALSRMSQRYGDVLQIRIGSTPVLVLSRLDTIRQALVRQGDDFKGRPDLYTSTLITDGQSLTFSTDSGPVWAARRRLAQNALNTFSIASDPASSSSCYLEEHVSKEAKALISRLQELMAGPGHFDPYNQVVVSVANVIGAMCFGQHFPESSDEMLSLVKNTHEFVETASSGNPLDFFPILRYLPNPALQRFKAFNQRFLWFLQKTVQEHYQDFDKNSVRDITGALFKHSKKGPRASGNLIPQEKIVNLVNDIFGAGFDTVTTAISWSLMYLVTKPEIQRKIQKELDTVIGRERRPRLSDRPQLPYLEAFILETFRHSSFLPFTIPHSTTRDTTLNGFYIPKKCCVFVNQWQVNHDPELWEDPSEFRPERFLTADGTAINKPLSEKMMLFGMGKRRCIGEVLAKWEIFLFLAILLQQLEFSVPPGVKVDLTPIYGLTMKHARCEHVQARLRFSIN
Sequence of Lysosomal acid glucosylceramidase (Homo sapiens) (P04062 whole entry, looked up): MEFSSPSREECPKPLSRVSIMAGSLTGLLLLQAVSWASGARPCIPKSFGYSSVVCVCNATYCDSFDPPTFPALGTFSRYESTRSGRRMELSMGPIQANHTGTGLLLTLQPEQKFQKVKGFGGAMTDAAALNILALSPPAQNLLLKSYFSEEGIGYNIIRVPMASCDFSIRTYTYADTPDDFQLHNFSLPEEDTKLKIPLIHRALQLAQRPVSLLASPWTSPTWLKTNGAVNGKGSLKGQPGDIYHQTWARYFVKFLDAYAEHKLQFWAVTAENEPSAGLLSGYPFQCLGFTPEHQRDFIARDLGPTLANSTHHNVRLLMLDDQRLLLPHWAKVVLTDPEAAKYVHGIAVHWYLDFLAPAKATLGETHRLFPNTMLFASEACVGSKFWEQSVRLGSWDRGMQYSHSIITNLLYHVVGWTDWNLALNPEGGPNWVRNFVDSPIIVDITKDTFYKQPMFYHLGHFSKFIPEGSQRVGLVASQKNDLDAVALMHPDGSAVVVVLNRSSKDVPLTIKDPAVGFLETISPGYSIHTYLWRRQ
Sequence of Glucocorticoid receptor (Homo sapiens) (P04150 whole entry, looked up): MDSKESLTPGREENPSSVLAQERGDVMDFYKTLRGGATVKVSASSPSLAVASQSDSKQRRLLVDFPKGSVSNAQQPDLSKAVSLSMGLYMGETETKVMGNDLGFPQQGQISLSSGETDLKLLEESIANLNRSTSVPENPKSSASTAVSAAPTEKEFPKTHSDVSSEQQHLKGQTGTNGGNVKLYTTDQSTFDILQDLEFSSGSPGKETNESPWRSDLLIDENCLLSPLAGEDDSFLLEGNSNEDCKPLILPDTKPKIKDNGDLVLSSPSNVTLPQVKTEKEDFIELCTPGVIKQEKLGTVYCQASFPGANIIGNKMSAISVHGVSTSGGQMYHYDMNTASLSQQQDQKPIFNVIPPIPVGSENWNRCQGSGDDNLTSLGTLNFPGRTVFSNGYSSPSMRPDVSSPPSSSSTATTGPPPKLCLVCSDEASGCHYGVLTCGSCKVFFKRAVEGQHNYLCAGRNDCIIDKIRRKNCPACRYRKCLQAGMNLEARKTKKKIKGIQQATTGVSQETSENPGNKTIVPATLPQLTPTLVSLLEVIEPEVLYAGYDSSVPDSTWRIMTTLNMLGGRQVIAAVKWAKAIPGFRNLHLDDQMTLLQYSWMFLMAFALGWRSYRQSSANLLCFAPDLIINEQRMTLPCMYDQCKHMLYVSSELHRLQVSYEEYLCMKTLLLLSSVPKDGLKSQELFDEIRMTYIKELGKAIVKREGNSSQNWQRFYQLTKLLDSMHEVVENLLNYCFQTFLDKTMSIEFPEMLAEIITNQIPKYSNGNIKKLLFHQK

Take `COc1ccc2[nH]c3cc4c(=O)c5cc(OC)ccc5[nH]c4cc3c(=O)c2c1`: the values for the Potency in test [1], in [6] and in [7] were more than 11.4 µM, more than 46 µM and more than 9.22 µM, respectively. Besides, the results for the activity change, negative = inhibition in test [2], in [3] and in [4] were -2.15%, -6% [at 2.29 µM] and -1.64%, respectively. The activity, negative = inhibition in test [5] is -1.86%. Further, the Potency entry in [8] and in test [9] was “inactive” each time.
`Cn1c(=O)c2c(ncn2CN2CCN(Cn3cnc4c3c(=O)n(C)c(=O)n4C)CC2)n(C)c1=O`: the Potency is more than 11.4 µM in test [1], more than 46 µM in test [6] and more than 9.22 µM in test [7]. In addition, the activity change, negative = inhibition was -1.04% in [2], -18.2% [at 2.29 µM] in test [3] and 7.2% in test [4]. The activity, negative = inhibition in test [5] is 2.15%. The Potency entry in test [8] and in test [9] was “inactive” throughout.
As for `Cc1ccc(S(=O)(=O)N[C@H](CO)C(=O)O)cc1`, the Potency in test [1] is more than 11.4 µM; in test [6], more than 46 µM; in test [7], more than 9.22 µM. The activity change, negative = inhibition in test [2] was 1.84%; in [4], -20.5%. Further, the Potency result in test [3], in test [8] and in test [9] was “inactive” each time. Also, the activity, negative = inhibition in test [5] was 0.571%.
Turning to `O=C(C[N+]1(c2ccccc2)CCOCC1)c1ccccc1`, the Potency was more than 11.4 µM in [1], 3.98 µM (active) in test [3], more than 46 µM in [6] and more than 9.22 µM in test [7]. The activity change, negative = inhibition in [2] is -5.21%; in test [4], 11.5%. The activity, negative = inhibition in test [5] was -5.59%. For the same compound, the Potency entry in test [8] and in test [9] was “inactive” in each case.
In the case of `Nc1ccc(N=Nc2c(S(=O)(=O)O)cc3ccccc3c2S(=O)(=O)O)cc1`, the Potency in test [1] is more than 11.4 µM; in [6], more than 46 µM; in [7] it was more than 9.22 µM. The figures for the activity change, negative = inhibition in test [2], in test [3] and in test [4] were -5.64%, -20.9% [at 2.29 µM] and 11.9%, respectively. For the same compound, in [5], the activity, negative = inhibition was 6.7%. Also, the Potency entry in test [8] and in test [9] was “inactive” each time.
For the compound `O=C(NNC(=O)c1ccncc1)c1ccncc1`, the Potency in test [1] is more than 11.4 µM; in test [6] it was more than 46 µM; in [7], more than 9.22 µM. The results for the activity change, negative = inhibition in [2] and in test [4] were 4.63% and 6.39%, respectively. The Potency result in test [3], in test [8] and in test [9] was “inactive” each time. The activity, negative = inhibition in test [5] was 2.81%.
As to `O=C1[C@@H]2[C@@H]3C=C[C@H]([C@@H]2C(=O)N1CN1CCSCC1)[C@@H]1[C@@H]2C(=O)N(CN4CCSCC4)C(=O)[C@@H]2[C@H]31`, the Potency in [1] was more than 11.4 µM; in test [6], more than 46 µM; in test [7], more than 9.22 µM. Further, the activity change, negative = inhibition was 11.7% in [2] and 5.4% in [4]. The Potency result in test [3], in [8] and in test [9] was “inactive” each time. In addition, the activity, negative = inhibition in [5] is -1.73%.
For `Oc1cc(CN2COc3ccccc32)c(O)cc1CNC1CCCCC1`, the values for the Potency in test [1], in test [6] and in test [7] were more than 11.4 µM, more than 46 µM and more than 9.22 µM, respectively. Moreover, the activity change, negative = inhibition in [2] was 6.94%; in [4], -5.35%. For the same compound, the Potency entry in test [3], in test [8] and in [9] was “inactive” throughout. Further, in [5], the activity, negative = inhibition is 0.916%.
Take `Cc1cc(N=Cc2c(CO)cnc(C)c2O)c(N=Cc2c(CO)cnc(C)c2O)cc1C.[Zn]`: the Potency is more than 11.4 µM in [1], more than 46 µM in test [6] and more than 9.22 µM in [7]. The activity change, negative = inhibition in test [2] was -2.68%; in test [3], -10.4% [at 2.29 µM]; in [4], 14.7%. In test [5], the activity, negative = inhibition was 7.49%. Moreover, the Potency result in [8] and in [9] was “inactive” in each case.
For the compound `Cc1ccc(S(=O)(=O)Oc2cc(N)c3c(n2)CCC3)cc1`, the Potency in test [1] is more than 11.4 µM; in [6], more than 46 µM; in test [7], more than 9.22 µM. For the same compound, the activity change, negative = inhibition in test [2] was 11.1%; in [3] it was -19.4% [at 2.29 µM]; in test [4] it was 9.71%. In addition, the activity, negative = inhibition in test [5] was -5.99%. In addition, the Potency result in [8] and in test [9] was “inactive” each time.
On to `Cn1cnc([N+](=O)[O-])c1[Se]c1nc(N)nc2c1ncn2[C@@H]1O[C@@H](CO)[C@H](O)[C@@H]1O`, for which the Potency was more than 11.4 µM in test [1], more than 46 µM in test [6] and more than 9.22 µM in [7]. Besides, the activity change, negative = inhibition was 4.67% in test [2], -12.8% [at 2.29 µM] in [3] and 8.52% in [4]. In [5], the activity, negative = inhibition was 10.6%. The Potency result in test [8] and in [9] was “inactive” throughout.
`Nc1nc(-c2ccc3ccccc3c2)cc(-c2cc(-c3ccc4ccccc4c3)nc(N)n2)n1`: the Potency in test [1] is more than 11.4 µM; in [3], 0.501 µM (active); in test [6] it was more than 46 µM; in test [7] it was more than 9.22 µM. For the same compound, the results for the activity change, negative = inhibition in test [2] and in test [4] were -3.27% and 9.25%, respectively. For the same compound, in test [5], the activity, negative = inhibition was 6.54%. The Potency entry in [8] and in test [9] was “inactive” each time.
For the compound `Nc1nc(N)c2[nH]cnc2n1` (tested in a mixture with another compound), the Potency in [1] was more than 11.4 µM; in [6], more than 46 µM; in test [7], more than 9.22 µM. Moreover, the activity change, negative = inhibition in test [2] was 4.54%; in [3], -5.5% [at 2.29 µM]; in test [4], 20.2%. Further, the activity, negative = inhibition in [5] was 4.45%. Moreover, the Potency result in test [8] and in test [9] was “inactive” each time.
On to `CC(C)(C)c1cc2c(O)c(c1)Cc1cc(C(C)(C)C)cc(c1O)Cc1cc(C(C)(C)C)cc(c1O)Cc1cc(C(C)(C)C)cc(c1O)Cc1cc(C(C)(C)C)cc(c1O)Cc1cc(C(C)(C)C)cc(c1O)Cc1cc(C(C)(C)C)cc(c1O)Cc1cc(C(C)(C)C)cc(c1O)C2`, for which the Potency was more than 11.4 µM in test [1], more than 46 µM in [6] and more than 9.22 µM in test [7]. The values for the activity change, negative = inhibition in test [2] and in test [4] were 6.61% and -14.8%, respectively. For the same compound, the Potency entry in test [3], in test [8] and in test [9] was “inactive” in each case. Besides, in [5], the activity, negative = inhibition is -5.63%.
